Most compounds without a hit are left out; they make up all but 2.3% or so of the library.
CHO-K1 Ca PAM – M1 PAM counterscreen hit in parental CHO-K1 cells | AID 602247 | 360,000 compounds, 0.02% hits | ATP EC20, Fluo-8 calcium fluorescence; 0% at ATP EC20, 100% at ATP max | activation, % at 3 µM;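 active = activation above the run cutoff, the mean activation of all test compounds plus 3 SD, cut at about 40% in these data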;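 also: peak over basal fluorescence ratio in a 140 s read after ATP addition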
M1 antag – blocks human M1 muscarinic receptor; 360,000 compounds, 1.3% hits; P11229; inhibition, % at 3 µM; CHO-K1 hM1, Fluo-8 calcium fluorescence, ACh EC80 antagonist;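 active = percent inhibition above its own plate's cutoff, namely the mean of that plate's compound wells plus 3 SD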;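 also: peak over basal fluorescence ratio during 140 s after agonist addition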
Target sequence (P11229 whole entry, looked up): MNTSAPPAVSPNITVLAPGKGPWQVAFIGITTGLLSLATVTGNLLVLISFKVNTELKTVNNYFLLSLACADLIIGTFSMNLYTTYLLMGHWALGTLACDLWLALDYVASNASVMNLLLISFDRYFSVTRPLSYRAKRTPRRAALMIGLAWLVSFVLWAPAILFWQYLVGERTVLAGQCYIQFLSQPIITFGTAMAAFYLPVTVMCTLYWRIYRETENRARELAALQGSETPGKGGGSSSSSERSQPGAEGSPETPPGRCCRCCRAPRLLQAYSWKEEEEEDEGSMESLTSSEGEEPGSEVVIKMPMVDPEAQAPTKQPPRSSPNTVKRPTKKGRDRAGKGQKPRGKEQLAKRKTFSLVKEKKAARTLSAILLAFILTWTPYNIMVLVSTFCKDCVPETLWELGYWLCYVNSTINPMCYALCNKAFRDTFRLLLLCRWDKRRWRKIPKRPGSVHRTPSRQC
CHO-K1 Ca ag – counter-screen for M1 agonists: effect in parental CHO-K1 cells; Fluo-8 calcium fluorescence; scaled to maximal ATP response, vehicle zero; activation, % at 3 µM; 360,000 compounds, 0.48% hits; AID 602248; in the data active = activation above about 15%;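 also: untransfected CHO-K1 host cells lacking M1 receptor as counterscreen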
CHO-K1 Ca antag – nonselective inhibitor or artifact in parental CHO-K1 cells | ATP-induced calcium, Fluo-8 fluorescence | inhibition, % at 3 µM | 360,000 compounds, 0.6% hits;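 active = inhibition above a per-plate cutoff, the plate's mean sample inhibition plus 3 SD, cut at about 24% in these data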
M1 PAM – potentiates human M1 receptor response to acetylcholine | P11229 | CHO-K1 hM1, Fluo-8 calcium fluorescence, ACh EC20; 0% = ACh EC20, 100% = maximal ACh | 360,000 compounds, 0.088% hits | activation, % at 3 µM; in the data active = activation above about 19%, passing the limit was not always enough
CHRM1 agonist – agonists of human M1 muscarinic receptor | activation, % at 3 µM | CHO-K1 hM1, Fluo-8 calcium fluorescence, agonist mode; 0% DMSO, 100% acetylcholine EC100 | P11229 | 360,000 compounds, 0.33% hits;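 active = activation above the run's mean compound activation plus 3 SD, cut at about 16% in these data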;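 also: peak over basal fluorescence ratio within a 140 s kinetic read after compound addition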
Hits are given with their value; – = inactive; · = no result given.

SMILES | CHO-K1 Ca PAM | M1 antag | CHO-K1 Ca ag | CHO-K1 Ca antag | M1 PAM | CHRM1 agonist
CCOC(=O)c1[nH]c2c(c1C)C(=O)CC(c1ccc(F)cc1)C2 (centres undefined) | – | – | – | 34.3 | – | –
COc1ccccc1-c1ccc(/C=C2\C=CC(=O)O2)o1 | – | – | 28 | – | – | 27
Cc1nc([N+](=O)[O-])c(SCC(O)CCl)n1Cc1ccc(Cl)cc1 (centres undefined) | – | – | 23.1 | – | – | –
CCc1nc2c(OCc3c(C)noc3C)cccn2c1N(C=O)Cc1ccc(OC)cc1 | 41 | – | – | – | – | –
CCc1ccc(CNC(=O)C2CCCN(c3nnc(C)c4c(C)n(-c5ccccc5)nc34)C2)cc1 (centres undefined) | – | 49 | – | – | – | –
COC(=O)/C=C/c1cnc[nH]1 | – | – | – | – | – | –
O=C(c1ccco1)N1CCN(c2ccc(Cl)cc2)CC1 | – | – | – | – | – | –
Cc1cc(=O)[nH]c(SCC(=O)N2CCN(C(c3ccccc3)c3ccccc3)CC2)n1 | – | 52.5 | – | – | – | –
CCN(CC(=O)N1CCCC1)S(=O)(=O)c1ccc2ccccc2c1 | – | – | – | – | – | –
Cc1cccc(N2CCN(C(=O)C3CCN(S(=O)(=O)c4cccc5cccnc45)CC3)CC2C)c1 (centres undefined) | – | – | – | – | – | –
Cc1ccc(S(=O)(=O)N2CCN(c3cc4c(cc3[N+](=O)[O-])n(C)c(=O)n4C)CC2)cc1 | – | 52 | – | – | – | –
COc1ccccc1OCC(=O)Nc1c2c(nn1-c1ccccc1)CS(=O)(=O)C2 | – | – | – | – | – | –
COCCOC(=O)c1cc(C(=O)c2cc(Cl)ccc2O)coc1=N | – | – | – | – | – | –
Nc1ccc2c(c1)Cc1cc([N+](=O)[O-])ccc1-2 | – | – | 26 | – | – | –
NNC(=O)c1cc2ccccc2cc1NS(=O)(=O)c1ccccc1 | – | – | – | – | – | –
CCOC(=O)C1(Cc2ccccc2)CCN(Cc2cn(CC(=O)OC)c3ccccc23)CC1 | – | – | – | – | – | –
CNc1ccc(C(O)(C(F)(F)F)C(F)(F)F)cc1C(O)(C(F)(F)F)C(F)(F)F | – | – | – | 35 | – | –
CN(C)c1ccc(C(=S)N2CCCC2)cc1Br | – | – | – | – | – | –
O=C(c1cc(C2CC2)nn1-c1ccccc1)N1CCN(S(=O)(=O)c2cccc(F)c2)CC1 | – | 30 | – | – | – | –
COc1ccc(S(=O)(=O)N(CC(=O)Nc2ccc3c(c2)OCO3)c2ccccc2OC)cc1 | – | 31 | – | – | – | –
CC(=O)OC(C[N+]1(C)CCCCCC1)c1ccccc1 (centres undefined) | – | 57 | – | – | – | –
COc1cc(C(=C(CC(=O)O)C(=O)O)c2ccc3c(c2)OCO3)cc(OC)c1OC | – | – | – | – | – | –
CCC(c1nnnn1Cc1cccs1)N1CCN(c2nc3ccccc3s2)CC1 (centres undefined) | – | – | – | 47.6 | · | –
O=C1C2C3c4ccccc4C(c4ccccc43)C2C(=O)N1c1nc(-c2ccccc2)cs1 (centres undefined) | – | – | – | – | 20.1 | –
CC(C)(C)OC(=O)C[C@H]1C/C=C\C[C@@H](CC(=O)N[C@@H](CO)Cc2ccccc2)C(=O)NC[C@H](c2ccccc2)OC1=O | – | – | – | – | – | –
SMILES | CHO-K1 Ca PAM | M1 antag | CHO-K1 Ca ag | CHO-K1 Ca antag | M1 PAM | CHRM1 agonist
COc1cc(/C=C/C(=O)c2ccc3c(c2)OCO3)cc(Cl)c1O | – | 34.7 | 22.8 | – | – | 47.5
O=C(Nc1ccc(S(=O)(=O)Nc2ncccn2)cc1)c1ccco1 | – | – | – | – | – | –
CC1CN(c2ccc(NC(=O)c3ccco3)cc2C(=O)O)CC(C)O1 (centres undefined) | – | – | – | – | – | –
CC1CCC(C(C)C)C(OC(=O)C[n+]2cc(-c3ccc(Cl)cc3)n3c2CCCCC3)C1 (centres undefined) | – | 75 | – | – | – | –
CC(=O)C[C@H](O)CC(=O)[C@@H]1OC(=O)CCCCCc2ccccc21 | – | – | – | – | – | –
Nc1c(S(=O)(=O)c2ccccc2)c2nc3ccccc3nc2n1/N=C/c1ccco1 | – | – | – | 26.4 | – | –
N#CC[C@H](c1ccccc1)N1CCN(Cc2ccccc2)CCC1=O | – | – | – | – | – | –
Cc1noc(C)c1S(=O)(=O)N(C)C[C@H]1Oc2c(NC(=O)NC(C)C)cccc2C(=O)N([C@H](C)CO)C[C@@H]1C | – | – | – | – | – | –
Nc1nc(CN2CCCCCC2)nc(Nc2ccccc2)n1 | – | – | – | – | – | –
O=C(COC(=O)c1cc(-c2ccccc2)nc2ccccc12)NCC1CCCO1 (centres undefined) | – | – | – | – | – | –

Screens: PubChem BioAssay, The Scripps Research Institute Molecular Screening Center
